Results as given in PubChem BioAssay AID686979 (National Center for Advancing Translational Sciences (NCATS), 2013).
Values joined by “and” are separate entries in the source; they are usually repeats but may differ in a detail not shown here. Equal entries are not always repeated. Screen size: about 420,000 compounds; about 50,000 (12%) were called active. Entries that show only a call come without a potency. Inconclusive results (about 26%) are left out. Calls come from the whole dose curve; as a rule, active = well fitted inhibition curve with a large enough effect; inconclusive = small, poorly fitted or top-dose-only effect; inactive = flat fitted curve, though single readings scatter. The full list was thinned out, with actives kept by preference.
Potency is the fitted concentration of half-maximal effect.

Assay: qHTS for Inhibitors of human tyrosyl-DNA phosphodiesterase 1 (TDP1): qHTS in cells in presence of CPT; note: nearly all actives have a fitted effect of over 55% in size
Conditions: chicken DT40 Tdp1-/-;hTDP1 cells + 20 nM CPT, ATP luminescence, 48 h; series mostly up to 46.2 µM
Procedure, shortened: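 Cell growth measured by CellTiter-Glo luminescence after a minimum 48 h, 37 C compound exposure with 20 nM CPT in Tdp1-knockout DT40 cells stably expressing hTDP1, seeded 400/well; qHTS titration format.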
For `Cc1n[nH]c(C)c1S(=O)(=O)N1CCCC(C(=O)Nc2ccc(Br)cc2)C1` (stereo not drawn), the Potency was “inactive”. With `O=C(NC1CCN(C(=S)Nc2ccc(Cl)cc2)CC1)C1CCCCC1` the Potency was “inactive”. With `Cc1cccc2sc(N(CCCN(C)C)C(=O)CCS(=O)(=O)c3ccccc3)nc12` the Potency was 1.84 µM (active). For `COc1ccccc1-n1nnnc1SCC(=O)NC(=O)Cc1ccccc1`, the Potency was “inactive”. With `Cc1ccc(S(=O)(=O)N2C[C@@H]3CCCC[C@@H]3[C@@H](C)[C@H]2c2cn(Cc3ccccc3)c3ccc(F)cc23)cc1` the Potency was 6.51 µM (active). For `Cc1ccccc1Nc1nnc(C)c(=O)[nH]1`, the Potency was “inactive”. In the case of `C=CCN1CN(S(=O)(=O)c2ccc(OC)cc2)c2nc3ccccc3nc21`, the Potency is reported as “inactive”. In the case of `Cc1c(NC(=S)NC(=O)CCc2ccccc2)c(=O)n(-c2ccccc2)n1C`, the Potency is reported as “inactive”. In the case of `CC(=O)Nc1ccc(-c2cn3cccnc3n2)cc1`, the Potency is reported as “inactive”. For `CC(NC(=O)COC(=O)CCC(=O)c1ccc(Cl)cc1)c1ccccc1` (stereo not drawn), the Potency was “inactive”. With `O=C(COc1ccc(Br)cc1F)NCC1(N2CCCCC2)CCCCC1` the Potency was “inactive”. In the case of `C=C(C)Cn1c(N2CCCC2)nc2c1c(=O)[nH]c(=O)n2C`, the Potency is reported as “inactive”. With `COc1ccc(S(=O)(=O)N2CCN(c3cnccn3)CC2)cc1` the Potency was “inactive”. With `O=C(C1=C(O)C(=O)N(Cc2ccccc2)C1c1ccco1)c1ccco1` (stereo not drawn) the Potency was “inactive”. For `CC(C)OCCCNc1ncnc2c1[nH]c1ccc(F)cc12`, the Potency was 2.91 µM (active). In the case of `Cn1c(=O)c2sccc2n(Cc2ccc(Br)cc2)c1=O`, the Potency is reported as “inactive”. With `N/C(=N/O)c1cccn1Cc1ccccc1[N+](=O)[O-]` the Potency was “inactive”. With `Cc1cccc(C)c1OCCN1CCOCC1` the Potency was “inactive”. With `CCOC(=O)C1=CC[C@@H](c2ccccc2)N(S(=O)(=O)c2ccc(C)cc2)[C@H]1c1cccc(OC)c1` the Potency was 23.1 µM (active). With `COc1ccc(NC(=O)CNC(=O)Cn2ccc3ccccc3c2=O)c(OC)c1` the Potency was “inactive”. In the case of `O=C(Nc1cccc(C(=O)N2CCCC2)c1)c1ccccc1`, the Potency is reported as “inactive”. With `Nc1nnc(SCC(=O)Nc2ccc3nc(SCC(=O)Nc4ccccc4)sc3c2)s1` the Potency was 13 µM (active). For `COc1ccc(CCNC(=O)CN2CCC(n3nnc4cc(F)ccc43)CC2)cc1OC`, the Potency was “inactive”. For `Nc1nc(Nc2ccccc2)nc(NCCO)c1[N+](=O)[O-]`, the Potency was “inactive”. For `O=C1Oc2ccccc2C(=O)/C1=C/c1ccccc1O`, the Potency was 5.8 µM (active). For `O=C(c1cc(C(F)(F)F)cc(C(F)(F)F)c1)N1CCC[C@@]2(CCN(c3ccccn3)C2)C1`, the Potency was 16.4 µM (active). With `Cc1nc(Nc2ccccc2F)c2nnn(Cc3ccccc3Cl)c2n1` the Potency was “inactive”. For `COc1cccc(N2CC(C(=O)NCc3n[nH]c(=O)c4ccccc34)CC2=O)c1` (stereo not drawn), the Potency was “inactive”. For `COC(=O)CSc1nnc(-c2cccnc2)o1`, the Potency was “inactive”. With `CCN(CC)CCN(C(=O)c1ccc(S(=O)(=O)N2CCOCC2)cc1)c1nc2cc3c(cc2s1)OCCO3` the Potency was “inactive”. For `O=C(CNCc1ccc(Cl)cc1)Nc1cccc(C(=O)O)c1`, the Potency was “inactive”. With `Cc1cccc(C)c1NC1=NC(=S)N(c2ccc(N(C)C)cc2)C1(C)C` the Potency was “inactive”. For `Brc1ccc(CN2CC[C@H]3C=CCc4cccc(c43)C2)cc1`, the Potency was 14.1 µM (active). For `CCc1nnc(NC(=O)CSc2nc3ccccc3c(=O)n2CCCOC)s1`, the Potency was “inactive”. For `CC1(C(=O)NS(=O)(=O)Cc2cccc(Cl)c2)CCN1C(=O)Cc1ccccc1` (stereo not drawn), the Potency was “inactive”. In the case of `Fc1ccc(-c2nc(Nc3cccc(Cl)c3)nc3c2COc2ccccc2-3)cc1`, the Potency is reported as “inactive”. In the case of `CCc1ccc(Oc2coc3cc(O)ccc3c2=O)cc1`, the Potency is reported as “inactive”. For `CCCCNC(=O)CSc1nnc(-c2ccco2)n1C`, the Potency was “inactive”. With `COc1ccc(-n2cc(CNC3CCOCC3)c(-c3cccc(F)c3)n2)cc1` the Potency was 20.6 µM (active). With `CCCCN1C(=O)C(CC(=O)NCc2cccs2)CC(C(=O)N2CCOCC2)=C1C` (stereo not drawn) the Potency was “inactive”. In the case of `C[C@H]1CN([C@@H](C)CO)C(=O)CCCn2cc(nn2)CO[C@@H]1CN(C)S(=O)(=O)c1ccc(-c2ccccc2)cc1`, the Potency is reported as “inactive”. For `CC(C)Cc1ccc(C(C)C(=N)N)cc1` (stereo not drawn), the Potency was 7.31 µM (active). In the case of `Nc1ccc(N=Nc2ccccc2Cl)c(N)n1`, the Potency is reported as “inactive”. With `COc1ccc(/C=C/C(=O)Nc2ccc(C34CC5CC(CC(O)(C5)C3)C4)cc2)cc1OC` the Potency was 2.31 µM (active). In the case of `O=c1cc(COc2cccc(C(F)(F)F)c2)nc2sc3c(n12)CCCC3`, the Potency is reported as “inactive”. For `CCOC(=O)N1CCN(S(=O)(=O)c2ccc(-n3cnnn3)cc2)CC1`, the Potency was “inactive”. With `Cc1cc(C)c(C)c(S(=O)(=O)Nc2cccnc2)c1C` the Potency was “inactive”. In the case of `CCOC(=O)c1sc(NC(=O)CSc2n[nH]c(CC)n2)nc1C`, the Potency is reported as “inactive”. For `N#CCC(=O)N/N=C/c1ccc(SCC(=O)Nc2ccccc2)o1`, the Potency was “inactive”. For `CCCOc1ccc(N2CC(C(=O)Nc3ccccn3)CC2=O)cc1` (stereo not drawn), the Potency was “inactive”. For `CC(=O)N[C@@H](C)C(=O)N1CCC(n2nccc2NC(=O)CCCc2ccccc2)CC1`, the Potency was “inactive”. In the case of `CN(N)c1nc(N2CCCC2)nc(N2CCCC2)n1`, the Potency is reported as “inactive”. In the case of `O=C(Nc1ccccc1Cl)Nc1cccc2cccnc12`, the Potency is reported as “inactive”. In the case of `CN(c1ccc(OCC(=O)O)cc1)S(=O)(=O)c1ccc2ccccc2c1`, the Potency is reported as “inactive”. With `Cn1cc(C(=O)c2ccc(Cl)cc2Cl)cc1C(=O)NN` the Potency was “inactive”. In the case of `CC1CCCCC1NC(=O)/C(C#N)=C/C=C/c1ccccc1[N+](=O)[O-]` (stereo not drawn), the Potency is reported as 10.3 µM (active). In the case of `CCCC/C(C)=N/NC(=O)NC1CCCCC1`, the Potency is reported as “inactive”. With `O=C(CCNC(=O)Cn1ccc2ccccc2c1=O)NCCC1=CCCCC1` the Potency was “inactive”. For `CCC(=O)Nc1ccc(C(=O)Nc2ccc3c(c2)C(=O)N(CC2CCCO2)C3=O)cc1` (stereo not drawn), the Potency was “inactive”. With `Cc1ccc(/C=N/NC(=O)Cn2ccc(C(F)(F)F)n2)o1` the Potency was “inactive”. For `CC(CC(=O)Nc1ccc(F)cc1F)S(=O)(=O)c1ccc2c(c1)NC(=O)CO2` (stereo not drawn), the Potency was “inactive”. In the case of `CCOC(=O)N1CCN(C(=O)C2CCN(c3ncnc4c3sc3cccc(F)c34)CC2)CC1`, the Potency is reported as 8.2 µM (active). In the case of `COc1ccc(-c2nnc(SCC(=O)Nc3ccccc3C)o2)cc1OC`, the Potency is reported as “inactive”. In the case of `CC(C)CN(C(=O)CSc1nncn1C)C1CCS(=O)(=O)C1` (stereo not drawn), the Potency is reported as “inactive”. In the case of `C=CCn1c(=O)n(C)c2c(=O)n(C)c(=O)n(C)c21`, the Potency is reported as “inactive”. In the case of `CC1Cn2c(nnc2-c2cccs2)S1` (stereo not drawn), the Potency is reported as “inactive”. For `Clc1nc(NC2CCCC2)nc(N2CCOCC2)n1`, the Potency was “inactive”. In the case of `Cc1nc(NC(=O)c2ccc3c(c2)OCCO3)ccc1Br`, the Potency is reported as “inactive”. In the case of `O=c1c2ccccc2ncn1CCCCOc1ccccc1F`, the Potency is reported as “inactive”. In the case of `CN(C(=O)c1c(Cl)cnn1C)C12CC3CC(CC(C3)C1)C2`, the Potency is reported as “inactive”. For `COc1ccc2c(C)cc3nnnn3c2c1`, the Potency was “inactive”. In the case of `CC(C)=CC1C(C(=O)O)C1(C)C` (stereo not drawn), the Potency is reported as “inactive”. With `CC(=O)c1cccc(NC(=S)N2CCN(S(C)(=O)=O)CC2)c1` the Potency was “inactive”. With `Cc1cc(NC(=O)CSC2=NS(=O)(=O)c3cc(Cl)ccc3N2)no1` the Potency was “inactive”. In the case of `Cc1ccc(C(=O)NC(=S)NCCN2CCOCC2)cc1`, the Potency is reported as “inactive”. In the case of `N#CC1=C(N)Oc2cc(N)ccc2C1c1ccccc1` (stereo not drawn), the Potency is reported as 23.1 µM (active). In the case of `CCc1ccccc1NC1c2ccccc2C(=O)N1c1cccnc1` (stereo not drawn), the Potency is reported as “inactive”. With `CCOc1cc(NC(=O)c2ccccc2C(=O)O)c(OCC)cc1NC(=O)c1ccccc1F` the Potency was “inactive”. In the case of `CCCCSc1ncnc2c1sc1nc(N3CCOCC3)c3c(c12)CCCC3`, the Potency is reported as “inactive”. In the case of `O=C(COC(=O)c1cccs1)Nc1ccccc1Cl`, the Potency is reported as “inactive”. In the case of `O=C(COc1ccc2ccc(=O)oc2c1)NCC(O)c1ccccc1` (stereo not drawn), the Potency is reported as “inactive”. For `CN(C)S(=O)(=O)c1cccc(C(=O)Nc2cccnc2)c1`, the Potency was “inactive”. With `Cc1ccc(NC(=O)C2CCC(C(C)(C)C)CC2)cc1S(=O)(=O)N1CCOCC1` (stereo not drawn) the Potency was 13 µM (active). For `Cc1cccc2[nH]c(CN(C)C(=O)C3CCC(=O)N(CCc4ccccc4)C3)nc12` (stereo not drawn), the Potency was “inactive”. For `CC1=NN(C(=O)c2ccc(Br)cc2)C(O)(c2ccccc2)C1` (stereo not drawn), the Potency was “inactive”. For `CCn1c(/C=C/Nc2ccccc2)[n+](CC)c2ccc(C(=O)OCC(F)(F)F)cc21`, the Potency was 25.9 µM (active). With `CCc1ccc(C(=O)COC(=O)c2ccco2)cc1` the Potency was “inactive”. For `COc1cccc(C2C(C(=O)Nc3ccc(C)cc3C)=C(C)Nc3c(C(=O)Nc4ccccc4)cnn32)c1` (stereo not drawn), the Potency was “inactive”. In the case of `Cc1ccc2[nH]c(=O)c(CN(C)S(=O)(=O)c3cccc4nonc34)cc2c1`, the Potency is reported as “inactive”. In the case of `CC(=O)N1CCC2(CCCN(c3ncccn3)C2)CC1`, the Potency is reported as “inactive”. With `CC(=O)N1CCCc2cc(S(=O)(=O)N3CCCC(C(=O)N4CCN(c5cccc(Cl)c5)CC4)C3)ccc21` (stereo not drawn) the Potency was 2.31 µM (active) and 8.2 µM (active). With `Cc1cc(Cl)ccc1OCc1nc(-c2ccncc2)no1` the Potency was “inactive”. For `Cc1cc(=O)oc2c(C)c(OCC(=O)NCCc3ccc(S(N)(=O)=O)cc3)ccc12`, the Potency was “inactive”. In the case of `COc1ccc(-c2cc(=O)c3c(O)cc(O[C@@H]4O[C@H](CO[C@@H]5O[C@@H](C)[C@H](O)[C@@H](O)[C@H]5O)[C@@H](O)[C@H](O)[C@H]4O)cc3o2)cc1O`, the Potency is reported as “inactive”. In the case of `CCOc1ccccc1/C=N/NC(=O)CNC(=O)COc1ccccc1`, the Potency is reported as “inactive”. With `COc1ccc(N(C)C(=O)C2CCN(S(=O)(=O)c3cc(Br)cc4c3N(C(C)=O)CC4)CC2)cc1` the Potency was “inactive”. In the case of `Cc1cccc(C)c1NC(=O)C(c1ccccc1)N1CC(=O)Nc2ccccc21` (stereo not drawn), the Potency is reported as “inactive”. With `COc1ccc(CCC(=O)NCCc2csc(-c3ccc(Cl)cc3)n2)cc1` the Potency was 23.1 µM (active). With `O=C(COC(=O)CNC(=O)C1CCCCC1)Nc1cccc(F)c1` the Potency was “inactive”. For `COc1ccccc1C(c1nnnn1C(C)(C)C)N1CCN(Cc2ccccc2)CC1` (stereo not drawn), the Potency was “inactive”. In the case of `CSc1nsc(SCC(=O)Nc2cc(C(=O)O)ccc2C)n1`, the Potency is reported as “inactive”. In the case of `COc1cc2c(cc1OC)CN(C(C)C(=O)Nc1cccc(S(=O)(=O)N3CCOCC3)c1)CC2` (stereo not drawn), the Potency is reported as “inactive”. With `CC(C)CNC(=S)NNC(=O)c1ccccc1OC(F)F` the Potency was “inactive”.
